Reference: ChEMBL document CHEMBL3988442, “University of Dundee, Small-Polar-MMV Screening Library” (2021)
Out of some 48,000 compounds screened, about 13,000 (27%) showed an effect of 50% or more. The list shows a part of the results.

system: Wolbachia pipientis; assay: Anti-Wolbachia Cell-Based Screen; type: functional; design: scale not given: in the data most compounds retested in dose-response had high values; details: 5 µM

Row | Compound | Percent Effect [%]
1 | CS(=O)(=O)c1ccc(C(=O)NCc2nc3cc(F)ccc3[nH]2)cc1 | 97.05
2 | CCN(CC)Cc1ccc(C(=O)N2CCN(CC(C)O)CC2)cc1 (stereo unspecified) | -1.675
3 | Cc1oncc1C(=O)N1CCC2(CC1)CC(N1CCOCC1)C2.O=C(O)C(F)(F)F | 99.49
4 | COc1cc(C)nc(N2CCN(C(=O)CN(C)C3CC3)CC2)n1 | -6.068
5 | O=C(NC[C@H]1OC[C@@H]2CN(Cc3ccco3)CC[C@@H]21)c1cscn1.O=C(O)C(F)(F)F | 98.96
6 | O=C(c1ccc2c(c1)CCC2)N1CCN(c2ccc(Cl)cn2)CC1 | -15.66
7 | CCC(=O)CNC(=O)CCn1nc2ccccn2c1=O | -17.3
8 | Cc1cnc2n1CCN(C)C21CCN(CC2CC2)CC1.O=C(O)C(F)(F)F.O=C(O)C(F)(F)F.O=C(O)C(F)(F)F | 2.342
9 | CCn1nnc2c1C(COCCN(C)C)CN(Cc1ccco1)C2.O=C(O)C(F)(F)F.O=C(O)C(F)(F)F (stereo unspecified) | 92.71
10 | CC(C)N1c2sc(-c3ccsc3)nc2CC1C(=O)NC1CCCC1 (stereo unspecified) | 65.31
11 | Oc1cccc(CN2CCN(c3nccc(CCC(F)(F)F)n3)CC2)c1 | 0.5395
12 | Cc1nc2[nH]cc(C(=O)N3CCCCC3c3ccc(F)cc3)c(=O)n2n1 (stereo unspecified) | -1.637
13 | CN1CC(=O)N(c2ccccc2)CC12CCN(C(=O)c1ccnnc1)C2.O=C(O)C(F)(F)F (stereo unspecified) | 94.6
14 | Cc1ccsc1S(=O)(=O)N1CCc2c(c(C(=O)O)nn2CC2CC2)C1 | -2.186
15 | Cc1cc(Nc2ccc3c(c2)CC(=O)N3)nc(C2CC2)n1 | -4.534
16 | CC1=N[C@@]2(CC[C@@H]3CN(Cc4ccccc4F)C[C@@H]32)C(=O)N1C | 100.6
17 | COc1cccc(CNCc2c(C)nc3sc(C)cn23)c1OC | -11.36
18 | Cc1n[nH]c(C)c1C1CCCN1C(=O)c1cc(Br)c[nH]1 (stereo unspecified) | 3.439
19 | Cc1nc(CN2CCC3(CCN(c4cnn(C)c4)C3=O)C2)cs1.O=C(O)C(F)(F)F (stereo unspecified) | 109
20 | CNc1cc(C(=O)N2CCC3(CC2)Nc2ccccc2NC3=O)ccn1 | 27.99
21 | Cc1oc(-c2ccoc2)nc1CN1CCC[C@H]1CO | 2.013
22 | CN1C[C@@H]2CC[C@H](C1)N(Cc1ccccc1OCCN1CCOCC1)C2 | -8.693
23 | COCC(=O)N1CCC2(C1)c1ccccc1S(=O)(=O)N2CCC(C)C (stereo unspecified) | 110.5
24 | COc1ccc(C(C)NC(=O)NCCc2ccc(C)nc2)c(OC)c1 (stereo unspecified) | 8.171

Row | Compound | Percent Effect [%]
25 | Cc1ccc2c(c1C)OCC2NCc1cccc(C#N)c1 (stereo unspecified) | -16
26 | CCOCC(=O)N1CCCn2c(CN3CCOCC3)nnc2C1 | 89.68
27 | CC1(C)CN(S(=O)(=O)N2CCOCC2)CC1c1ccccc1 (stereo unspecified) | -33.51
28 | Cc1nccn1-c1cc(CNC(=O)C(C)(C)C)ccn1 | 9.207
29 | CC(COc1ccccc1)NS(C)(=O)=O (stereo unspecified) | -8.999
30 | CC(C)OCCN1CCC(Nc2ncccn2)CC1 | 110.1
31 | Cc1cc(C(=O)N2Cc3ccccc3OC3(CCOCC3)C2)nc(N)n1 | -4.105
32 | CCOc1ccccc1CNC(=O)NCC(c1cnn(C)c1)N(C)C (stereo unspecified) | -20.46
33 | CCCc1cncnc1N1CCC(NCc2ccc(O)cc2)CC1 | -4.089
34 | COCC(=O)N1CCCC(C(=O)NCc2cc(CC(C)C)on2)C1 (stereo unspecified) | 3.91
35 | CN(Cc1cc(C(C)(C)C)n[nH]1)C(=O)c1ccccc1C1CCNC1 (stereo unspecified) | 27.35
36 | CN(C)C(=O)[C@H]1CCS(=O)(=O)[C@@H]2CN(c3ncc(F)cn3)C[C@H]12 | 102
37 | O=C(CNCc1ccccc1Cn1cccn1)Nc1cnccn1 | 109.9
38 | CCCN1CCCN(c2ncccc2C(=O)N2CCCCC2)CC1 | 6.513
39 | COc1ccc(Oc2ccc(CNC(=O)C3CCS(=O)(=O)C3)cn2)cc1 (stereo unspecified) | -6.307
40 | CC1CS(=O)(=O)CCN1Cc1ccccc1N(C)C (stereo unspecified) | -2.207
41 | CCn1ncnc1C(C)NC(=O)C1CCN(C2CCCCC2)CC1 (stereo unspecified) | -9.983
42 | CCn1c(CN2CCC(O)(c3ccc4c(c3)OCO4)CC2)cnc1SC.O=C(O)CC(O)(CC(=O)O)C(=O)O | 113.8
43 | O=C(c1ccc(O)cn1)N1CCOC(Cc2cccc(C(F)(F)F)c2)C1 (stereo unspecified) | 9.036
44 | Cc1c(CNC(=O)C2CCCN2C(=O)C2CC2)oc2ccccc12 (stereo unspecified) | -1.359
45 | COc1ccc(N(Cc2ccco2)C(=O)C2CCCO2)cc1F (stereo unspecified) | 12.44
46 | COc1cc2[nH]c(=O)c(CN3CCCC3C)cc2c(OC)c1OC (stereo unspecified) | -17.42
47 | COCCN1CCC1c1cc(NC2CCCC2)nc(C)n1 (stereo unspecified) | 74.49
48 | Cc1nccn1C1CCCN(C(=O)CCc2nc(C(C)C)no2)C1 (stereo unspecified) | 10.57

Row | Compound | Percent Effect [%]
49 | CC(c1ccccc1)N(C)C(=O)CN1CCCc2cccc(F)c21 (stereo unspecified) | 5.525
50 | COc1cc(CNC(=O)Nc2nnc(C(C)C)s2)ccn1 | 139
51 | O=C(C[C@H]1[C@H]2CN(C(=O)Cc3ccccn3)C[C@@H]12)Nc1cccnc1 | -5.449
52 | COC(=O)c1cccn1C1CCN(C(=O)c2cc(C)ccc2O)CC1 | -6.759
53 | COCCN1CCO[C@H]2CN(Cc3cc[nH]n3)C[C@H]21.O=C(O)C(F)(F)F.O=C(O)C(F)(F)F | 90.56
54 | COCC(=O)N1CCC(c2nc3ccc(-c4ccncc4)cn3n2)CC1.O=C(O)C(F)(F)F | 3.081
55 | Cc1ccc(NC2CCN(C(=O)c3cnn(C(C)(C)C)c3)CC2)nn1 | 89.59
56 | CC(C)n1cnnc1Cn1c(=O)cnc2ccccc21 | -19.8
57 | COCc1noc(-c2nn(-c3ccccc3F)c3c2CCC3)n1 | -4.596
58 | CNC(=O)[C@@H]1C[C@@H](NC(=O)Cc2cccs2)CN1C1CCOCC1 | 0.5082
59 | Cc1cc(N2CCC(Cc3cccnc3)CC2)ncn1 | 156
60 | CN1CCCN(C[C@@H]2CN(C(=O)CCc3cn[nH]c3)C[C@@H]2CO)CC1 | 1.74
61 | O=S(=O)(NCc1cc2n(n1)CCNC2)c1ccc(OC(F)(F)F)cc1 | 12.96
62 | CCC(NCc1ccccc1Cl)c1ccccc1OCC(=O)NC (stereo unspecified) | -10.16
63 | OC(CNC1CCOCC1)c1cccc(OCc2ccccc2)c1 (stereo unspecified) | 100.2
64 | O=S(=O)(CCNC1CCc2ncnn2C1)c1ccc(Cl)cc1 (stereo unspecified) | 86.02
65 | CCN(Cc1ccco1)C(=O)NCc1nnc2n1CCCCC2 | 0.3449
66 | Cn1cc(CN2CCn3cc(CNC(=O)CC4CC4)nc3C2)cn1.O=C(O)C(F)(F)F | -2.745
67 | CSc1ccc(NCC(=O)NCC2CC2)cc1F | -20.57
68 | COCC1CN(C(=O)C2=CCCCC2)Cc2cnn(CC3CC3)c21 (stereo unspecified) | 3.854
69 | CC(C)Oc1ncc(C(=O)N2CCC(N(C)C)CC2)cc1Cl | -24.51
70 | O=C(c1cnc(-c2ccccn2)s1)N1CCCC1Cn1cccn1 (stereo unspecified) | 117.3
71 | COc1ccc(C2CCCCCN2S(=O)(=O)N(C)C)cc1 (stereo unspecified) | -32.58
